# Experimental data reported in PubChem BioAssay (EPA / NIEHS).
# Activity calls are given as the source filed them. Rule for the calls: active = hit-call score of the fitted dose curve at least 0.9, where 1 is the maximum; inactive = score below 0.9.
# Key:
# [1] = ATG_CRE_CIS: Attagene CIS-FACTORIAL HepG2 Assay for human cAMP Responsive Element (CRE) binding protein 3 (AID 2282926); settings: HepG2 CRE cis-reporter, Attagene multiplexed mRNA; actives raise or lower the signal
# Procedure, shortened: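 We dosed HepG2 cells bearing multiple cis-promoter reporter units for 24 h and measured reporter mRNA by RT-PCR with capillary electrophoresis detection. Bidirectional concentration-response fitting used DMSO as negative control.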
# [2] = biological target: CCAAT/enhancer-binding protein beta (Homo sapiens) (UniProt P17676); test: ATG_C_EBP_CIS: Attagene CIS-FACTORIAL HepG2 Assay for human CCAAT/Enhancer Binding Protein (C/EBP) beta (AID 2282927); settings: HepG2 Attagene cis-factorial transcription factor reporter; actives raise or lower the signal
# CCAAT/enhancer-binding protein beta (Homo sapiens), sequence (P17676 whole entry, looked up, the tested form may be a part): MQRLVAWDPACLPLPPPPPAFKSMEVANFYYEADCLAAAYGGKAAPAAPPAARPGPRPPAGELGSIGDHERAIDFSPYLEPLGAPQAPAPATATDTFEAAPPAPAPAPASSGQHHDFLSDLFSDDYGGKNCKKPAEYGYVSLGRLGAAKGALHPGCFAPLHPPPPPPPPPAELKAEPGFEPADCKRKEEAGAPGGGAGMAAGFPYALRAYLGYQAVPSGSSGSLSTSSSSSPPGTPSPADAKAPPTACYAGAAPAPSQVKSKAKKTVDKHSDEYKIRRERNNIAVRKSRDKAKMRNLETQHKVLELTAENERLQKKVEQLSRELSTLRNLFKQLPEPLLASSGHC
# Procedure, shortened: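 Endogenous C/EBPb-driven reporter transcripts measured in transfected human HepG2 cells at 24 h via RT-PCR and capillary electrophoresis of labelled fragments. Activity fitted in both directions relative to DMSO baseline.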
# [3] = ATG_CMV_CIS: Attagene CIS-FACTORIAL HepG2 Assay for human CMV (Internal Marker) (AID 2282928); settings: HepG2 CMV promoter reporter, transcription factor profiling; actives raise or lower the signal;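 note: endpoint acts as a background internal control marker rather than a target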
# Procedure, shortened: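 After transient transfection of HepG2 with reporter transcription units driven by cis-regulatory promoters, cells receive test chemical for 24 h. Labeled reporter amplicons, digested with HpaI, are sized and quantified by capillary electrophoresis against DMSO.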
# [4] = ATG_DR4_LXR_CIS: Attagene CIS-FACTORIAL HepG2 Assay for human Liver X Receptor (LXR), DR4 submotif (AID 2282929); settings: HepG2 Attagene DR4 cis-reporter, mRNA transcription; actives raise or lower the signal
# Procedure, shortened: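 HepG2 cells transiently transfected with cis-promoter-driven multiplexed reporter units (DR4 element) were dosed for 24 h. Reporter mRNA was quantified by RT-PCR, fluorescent primer extension, HpaI digestion and capillary electrophoresis; bidirectional fitting versus DMSO baseline.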
# [5] = biological target: Aryl hydrocarbon receptor (Homo sapiens) (UniProt P35869); test: ATG_Ahr_CIS: Attagene CIS-FACTORIAL HepG2 Assay for human Aryl Hydrocarbon Receptor (Ahr) (AID 2282930); settings: HepG2 AhR cis-factorial reporter transcription; actives raise or lower the signal
# Aryl hydrocarbon receptor (Homo sapiens), sequence (P35869 whole entry, looked up): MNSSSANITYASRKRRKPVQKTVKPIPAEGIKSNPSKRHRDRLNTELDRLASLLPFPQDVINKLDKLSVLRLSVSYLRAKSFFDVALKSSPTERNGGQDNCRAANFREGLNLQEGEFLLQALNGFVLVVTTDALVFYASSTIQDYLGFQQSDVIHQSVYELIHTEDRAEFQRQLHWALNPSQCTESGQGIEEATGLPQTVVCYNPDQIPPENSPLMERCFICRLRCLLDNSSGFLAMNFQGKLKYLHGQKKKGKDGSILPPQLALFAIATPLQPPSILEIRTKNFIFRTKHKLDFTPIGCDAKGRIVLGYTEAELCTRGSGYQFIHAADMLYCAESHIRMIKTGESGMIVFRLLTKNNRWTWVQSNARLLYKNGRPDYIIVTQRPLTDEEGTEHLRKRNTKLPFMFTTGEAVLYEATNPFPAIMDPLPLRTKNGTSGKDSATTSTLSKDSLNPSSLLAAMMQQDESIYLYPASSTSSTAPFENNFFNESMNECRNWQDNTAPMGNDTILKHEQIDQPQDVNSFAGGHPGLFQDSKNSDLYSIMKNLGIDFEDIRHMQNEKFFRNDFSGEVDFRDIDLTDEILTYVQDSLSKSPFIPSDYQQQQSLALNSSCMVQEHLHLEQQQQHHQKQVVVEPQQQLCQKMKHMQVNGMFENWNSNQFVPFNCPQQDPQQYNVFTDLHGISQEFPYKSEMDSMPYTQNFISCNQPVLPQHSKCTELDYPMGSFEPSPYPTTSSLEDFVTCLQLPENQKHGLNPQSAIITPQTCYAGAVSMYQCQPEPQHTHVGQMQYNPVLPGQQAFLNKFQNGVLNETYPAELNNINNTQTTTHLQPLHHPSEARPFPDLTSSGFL
# Procedure, shortened: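 Reporter mRNA levels, quantified by RT-PCR and fluorescent capillary electrophoresis, reflect endogenous AhR transcriptional activity in HepG2 cells carrying transfected cis-promoter reporter constructs. Readout at 24 h post-dose; gain or loss fitted against DMSO baseline.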
# [6] = ATG_AP_1_CIS: Attagene CIS-FACTORIAL HepG2 Assay for human Activator Protein 1 (AP-1) (AID 2282931); settings: HepG2 Attagene cis-factorial AP-1 reporter mRNA; actives raise or lower the signal
# Procedure, shortened: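 HepG2 cells transiently transfected with cis-element-driven multiplex reporter units; 24 h compound exposure. Reporter mRNA quantified by RT-PCR, FAM-labelled fragments resolved by capillary electrophoresis; bidirectional fit versus DMSO baseline.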
# [7] = ATG_AP_2_CIS: Attagene CIS-FACTORIAL HepG2 Assay for human Activator Protein 2 (AP-2) (AID 2282932); settings: HepG2 AP-2 cis-reporter, Attagene transcription factor profiling; actives raise or lower the signal
# Procedure, shortened: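 HepG2, transient MRTU transfection, cis-regulated reporters; 24 h compound exposure; RNA isolated, RT-PCR, 6-FAM labelling, HpaI digest, CE fluorescence. DMSO = negative control/baseline, bidirectional fit.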
# [8] = ATG_BRE_CIS: Attagene CIS-FACTORIAL HepG2 Assay for human Bone Morphogenetic Protein (BMP) Response Element (BRE) (AID 2282933); settings: HepG2 BMP response element reporter, Attagene transcription factor profiling; actives raise or lower the signal
# Procedure, shortened: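 Endogenous transcription factor activity read in transiently transfected HepG2 cells after 24 h chemical exposure. Bidirectional curve fitting against DMSO; readout is reporter transcript level by RT-PCR with capillary electrophoresis of labelled products.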
# [9] = biological target: Retinoic acid receptor alpha (Homo sapiens) (UniProt P10276); test: ATG_DR5_RAR_CIS: Attagene CIS-FACTORIAL HepG2 Assay for human Retinoic Acid Receptor Alpha (RARE), DR5 submotif (AID 2282934); settings: HepG2 Attagene cis-factorial RARE DR5 reporter, mRNA; actives raise or lower the signal
# Retinoic acid receptor alpha (Homo sapiens), sequence (P10276 whole entry, looked up): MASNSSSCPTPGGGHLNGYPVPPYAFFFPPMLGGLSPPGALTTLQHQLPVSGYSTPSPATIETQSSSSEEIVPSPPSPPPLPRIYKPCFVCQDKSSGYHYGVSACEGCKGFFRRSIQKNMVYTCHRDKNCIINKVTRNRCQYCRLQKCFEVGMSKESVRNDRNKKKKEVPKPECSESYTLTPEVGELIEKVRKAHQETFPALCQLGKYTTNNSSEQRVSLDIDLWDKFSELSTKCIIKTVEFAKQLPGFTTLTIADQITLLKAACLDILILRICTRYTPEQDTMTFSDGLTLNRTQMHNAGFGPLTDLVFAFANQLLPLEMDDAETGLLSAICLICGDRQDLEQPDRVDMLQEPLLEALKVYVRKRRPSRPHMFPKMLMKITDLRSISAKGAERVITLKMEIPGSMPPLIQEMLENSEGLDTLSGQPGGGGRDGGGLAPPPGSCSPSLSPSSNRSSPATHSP
# Procedure, shortened: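 Reporter transcripts from a DR5-regulated unit, measured via RT-PCR plus capillary electrophoresis, reflect endogenous RAR activity in transiently transfected human HepG2 liver cells. Exposure lasted 24 h; gain or loss of signal scored against DMSO.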
# [10] = biological target: Transcription factor E2F1 (Homo sapiens) (UniProt Q01094); test: ATG_E2F_CIS: Attagene CIS-FACTORIAL HepG2 Assay for human E2F Transcription Factor 1 (AID 2282935); settings: HepG2 Attagene cis-reporter, E2F reporter RNA transcripts; actives raise or lower the signal
# Transcription factor E2F1 (Homo sapiens), sequence (Q01094 whole entry, looked up): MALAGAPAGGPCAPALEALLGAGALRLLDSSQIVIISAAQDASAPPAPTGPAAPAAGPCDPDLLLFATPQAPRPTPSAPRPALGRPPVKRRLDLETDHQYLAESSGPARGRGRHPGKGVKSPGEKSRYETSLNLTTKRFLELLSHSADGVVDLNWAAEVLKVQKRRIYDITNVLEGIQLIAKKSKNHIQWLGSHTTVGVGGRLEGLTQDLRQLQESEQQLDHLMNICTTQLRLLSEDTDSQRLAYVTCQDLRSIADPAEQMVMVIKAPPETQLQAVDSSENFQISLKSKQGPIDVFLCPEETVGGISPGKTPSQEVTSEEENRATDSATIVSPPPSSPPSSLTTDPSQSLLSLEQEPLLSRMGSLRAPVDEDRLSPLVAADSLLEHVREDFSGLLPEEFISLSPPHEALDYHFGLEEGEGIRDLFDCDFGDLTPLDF
# Procedure, shortened: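 Cis-element reporter mRNA induction in transiently transfected HepG2, 24 h exposure. Activity fitted in both directions relative to DMSO negative control.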
SMILES,outcome [1],outcome [2],outcome [3],outcome [4],outcome [5],outcome [6],outcome [7],outcome [8],outcome [9],outcome [10],AC50 [5],AC50 [6],AC50 [1],AC50 [4]
N=c1ccn2c(n1)O[C@H]1[C@H](O)[C@@H](CO)O[C@H]12,inactive,inactive,inactive,inactive,inactive,inactive,inactive,inactive,inactive,inactive,,,,
OC1CCCC1,inactive,inactive,inactive,inactive,inactive,inactive,inactive,inactive,inactive,inactive,,,,
O=c1[nH]c(=O)c2[nH]c(=O)[nH]c2[nH]1,inactive,inactive,inactive,inactive,inactive,inactive,inactive,inactive,inactive,inactive,,,,
C=C[Si](OC(C)=O)(OC(C)=O)OC(C)=O,inactive,inactive,inactive,inactive,inactive,inactive,inactive,inactive,inactive,inactive,,,,
Cc1cccc(N(C)C(=S)Oc2ccc3ccccc3c2)c1,inactive,inactive,inactive,inactive,inactive,inactive,inactive,inactive,inactive,inactive,,,,
COC(=O)/C=C\C(=O)O,inactive,inactive,inactive,inactive,inactive,inactive,inactive,inactive,inactive,inactive,,,,
CO[Si](CCC1CCC2OC2C1)(OC)OC (stereo not given),inactive,inactive,inactive,inactive,inactive,inactive,inactive,inactive,inactive,inactive,,,,
C(=CC=Nc1ccccc1)C=CNc1ccccc1,inactive,inactive,inactive,inactive,,,inactive,inactive,inactive,inactive,10.1 µM (active),100 µM (active),,
Cc1ccc2oc(=O)ccc2c1,inactive,inactive,inactive,inactive,inactive,inactive,inactive,inactive,inactive,inactive,,,,
CC(C)c1ccc(C#N)cc1,inactive,inactive,inactive,inactive,inactive,inactive,inactive,inactive,inactive,inactive,,,,
C=CC(C)(C)C,inactive,inactive,inactive,inactive,inactive,inactive,inactive,inactive,inactive,inactive,,,,
O=C1CCCC1,inactive,inactive,inactive,inactive,inactive,inactive,inactive,inactive,inactive,inactive,,,,
OC1OCCOC1O (stereo not given),inactive,inactive,inactive,inactive,inactive,inactive,inactive,inactive,inactive,inactive,,,,
O=C1CCCC(=O)O1,inactive,inactive,inactive,inactive,inactive,inactive,inactive,inactive,inactive,inactive,,,,
C=CC(=O)OCCC(=O)O,inactive,inactive,inactive,inactive,inactive,inactive,inactive,inactive,inactive,inactive,,,,
COC(=O)c1sccc1S(N)(=O)=O,inactive,inactive,inactive,inactive,inactive,inactive,inactive,inactive,inactive,inactive,,,,
COc1ccc(C(Cl)=C(c2ccc(OC)cc2)c2ccc(OC)cc2)cc1,inactive,inactive,inactive,inactive,inactive,inactive,inactive,inactive,inactive,inactive,,,,
CC(=O)[C@H]1[C@H](C#N)C[C@H]2[C@@H]3CC=C4C[C@@H](O)CC[C@]4(C)[C@H]3CC[C@@]21C,inactive,inactive,inactive,inactive,inactive,inactive,inactive,inactive,inactive,inactive,,,,
CCCCCCCC(C)=O,inactive,inactive,inactive,inactive,inactive,inactive,inactive,inactive,inactive,inactive,,,,
C=C[Si](C)(C)O[Si](C)(C)C=C,inactive,inactive,inactive,inactive,,inactive,inactive,inactive,inactive,inactive,100 µM (active),,,
CCN(CCC#N)c1ccc(N=Nc2c(Cl)cc([N+](=O)[O-])cc2Cl)cc1,inactive,inactive,inactive,inactive,inactive,,inactive,inactive,inactive,inactive,,27 µM (active),,
C=CCCCCCCCCC(=O)OCCCC,inactive,inactive,inactive,inactive,inactive,inactive,inactive,inactive,inactive,inactive,,,,
Cc1cc(=O)n(-c2ccccc2)n1C,inactive,inactive,inactive,inactive,inactive,inactive,inactive,inactive,inactive,inactive,,,,
CCC(=O)Oc1ccc(/C(CC)=C(\CC)c2ccc(OC(=O)CC)cc2)cc1,,inactive,inactive,,inactive,,inactive,inactive,inactive,inactive,,11.6 µM (active),25.9 µM (active),6.03 µM (active)
